# Screening results (PubChem)
# Hits are enriched below; roughly 9% of the tested compounds scored in any of these assays.
# Lamin A splicing = LMNA splicing modulation. HeLa LMNA splicing GFP/RFP minigene ratio, 48 h. Potency, µM (titrated, usually from 46.1 µM), without a hit: at the highest dose ratio change, negative = inhibition, most hits filed as inhibitors. 0.01% of 200,000 active; active means well fitted inhibition curve with a large enough effect in the signal ratio, with a control signal flat, not every such curve was filed as active; inconclusive means small, poorly fitted or top-dose-only effect, or effect the other way, or a change in a side signal; the % refers to the signal ratio; further: on the % scale 0 is the no-effect control and ±100 the full control effect
#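 Read-out is the ratio of GFP to DsRed2 object intensity, acquired by 488 nm laser-scanning cytometry on HeLa lamin A-EGFP minigene reporter cells. Compound incubation 48 hrs at 37 °C in Opti-MEM with 2% FBS; DMSO 0.5% final.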
# HTT ATP protect = cytoprotection in Huntington HTT-Q103 PC12 cell model. PC12 HTT-Q103 induced, cytoprotection, ATP luminescence, 40 h. Potency, µM (highest dose often 56.4 µM), for the others: cytoprotection (ATP increase), hits mostly activators. 0.14% of 230,000 active; further: % of control where 0% means no effect; nearly all actives have a fitted effect of over 45% in size
#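 Readout: ATPlite luminescence (ATP level). Model: stable PC12, inducible Htt exon1 Q103-GFP. Inducer: tebufenozide, 100 nM final. Compounds: dose series. No G418 in medium.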
# ALDH1A1 inh = ALDH1A1 (human) enzyme inhibition; 7.3% of 220,000 active; AID 1030; Potency, µM (highest dose often 75.3 µM), for inactives: at the top dose activity, negative = inhibition, hits mostly inhibitors; Purified ALDH1A1, NADH fluorescence, propionaldehyde substrate; active means well fitted inhibition curve with a large enough effect, not every such curve was filed as active; inconclusive means small, poorly fitted or top-dose-only effect, or another doubt; inactive means no such curve, though single readings can be large or run the other way;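 further: plate controls were no enzyme wells and a reference inhibitor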
# HTT aggregate = mutant huntingtin aggregation inhibition; 1.1% of 220,000 active; PC12 HttQ103-GFP aggregates, Acumen cytometry, 40 h; Potency, µM (titrated, usually from 46.1 µM), for inactives: at the top dose activity change, negative = inhibition, actives largely listed as inhibitors; further: on the % scale 0 is the no-effect control and ±100 the full control effect; nearly all actives have a fitted effect of over 60% in size
#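 Multiplexed with ATP-based cell death, this channel scores GFP aggregates in PC12 cells expressing inducible HTTex1-Q103-GFP. Induction used 100 nM tebufenozide; compounds were tested in concentration series.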
# Luc counter = counter-screen: inhibitors of Kinase-Glo firefly luciferase; Q27757; Kinase-Glo luciferase, ATP luminescence, 8 min; Potency, µM (doses to about 38.3 µM), inactives show at the top dose activity change, negative = inhibition, most hits filed as inhibitors; 0.28% of 200,000 active; AID 1379; further: on the % scale 0 is the no-effect control and ±100 the full control effect; nearly all actives have a fitted effect of over 60% in size
#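 Light output from Kinase-Glo luciferase with luciferin and 10 uM ATP in 50 mM imidazole pH 7.2, KCl, MgCl2, Tween 20, BSA; compound pin-delivered, 8-min ambient incubation, then luminescence read.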
# HPGD inh = HPGD (human) dehydrogenase inhibition. purified HPGD, NADH fluorescence kinetic, PGE2 substrate. P15428. Potency, µM, for inactives: at the highest dose activity change, negative = inhibition, actives largely listed as inhibitors. 4.3% of 150,000 active; active means well fitted inhibition curve with a large enough effect, not every such curve was filed as active; inconclusive means small, poorly fitted or top-dose-only effect, or another doubt; inactive means no such curve, though single readings can be large or run the other way; further: on the % scale 0 is the no-effect control and ±100 the full control effect
# Target sequence (P15428 whole entry, looked up): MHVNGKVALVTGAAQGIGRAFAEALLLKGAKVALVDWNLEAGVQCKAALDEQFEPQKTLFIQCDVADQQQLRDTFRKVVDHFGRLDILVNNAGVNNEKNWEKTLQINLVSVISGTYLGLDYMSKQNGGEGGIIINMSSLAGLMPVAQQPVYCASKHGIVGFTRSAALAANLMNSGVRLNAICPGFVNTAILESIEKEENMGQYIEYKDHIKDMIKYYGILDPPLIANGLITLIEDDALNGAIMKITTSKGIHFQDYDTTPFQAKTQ
#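 20 nM HPGD preincubated 15 min at room temperature with compound in 50 mM Tris-HCl pH 8, 0.01% Tween 20. Started with 1 mM NAD+ and 30 uM prostaglandin E2; NADH fluorescence (360/450 nm) read 5 times over 30-s intervals, last minus first.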
# Starred values were filed as active, the others as inactive; ? = inconclusive; . = no result shown; ! = a repeat was not active; [ ] = remark or other dose. Unless noted, the call rests on the fitted dose curve; in most records, active means well fitted curve in the direction sought with a large enough effect; inconclusive means small, poorly fitted or top-dose-only effect, or another doubt; inactive means no such curve, though single readings can be large; an effect the other way counts as inactive or inconclusive. Potency means the concentration at half of the fitted maximal effect.
SMILES,Lamin A splicing,HTT ATP protect,ALDH1A1 inh,HTT aggregate,Luc counter,HPGD inh
COc1ccc(S(=O)(=O)N(C)CC(=O)Nc2ccc(F)cc2)cc1,2%,-14%,10%,13%,-3%,-3%
O=C(CSc1nnc(SCc2ccccc2)s1)N/N=C/C=C/c1ccco1,-10%,13%[10 µM],14µM*,?,-4%,28µM*
CC(C)=CCc1c2c(c3occ(-c4ccc(O)c(O)c4)c(=O)c3c1O)C=CC(C)(C)O2,.,-67%[10 µM],5%[13.5 µM],.,-5%[7.66 µM],-4%
Cc1csc(=N)n1CC(=O)N1CCc2ccccc21,-1%,14%,25µM*,-4%,-3%,-4%
CCCCCCC(=O)Nc1nc(C)c(-c2csc(Nc3cc(Cl)ccc3C)n2)s1,11%[0.0737 µM],-9%,?,-12%,0%,-22%
O=S(=O)(c1ccccc1)N1C2CCC1CC(O)(c1cccnc1)C2 (configuration not stated),3%,-17%[10 µM],13µM*,3%,2%,-14%
C/C(=N\NC(=O)c1ccccn1)c1ccc(C(=O)O)s1,.,20%[10 µM],10µM*,18%[9.22 µM],14µM*,.
COc1ccc(N=Cc2nc(-c3ccccc3)oc2OC(C)=O)cc1,.,16%[10 µM],.,6%[9.22 µM],.,.
O=C(NCc1ccco1)/C(=C/C=C/c1ccccc1)NC(=O)c1ccco1,2%[46 µM],12%[10 µM],-6%,13%[9.22 µM],-4%,.
S=C(NC1CCCCC1)NC1CCCCC1,.,-3%,?,.,.,-18%
O=C1C(SCCO)=C(SCCO)C(=O)c2ccccc21,?,-102%,18µM*,.,-10%,2.8µM*!
COc1ccc(NS(=O)(=O)c2cccc(-c3n[nH]c(=S)n3Cc3ccccc3)c2)cc1,?,-50%,0.45µM*,-8%,0%,.
Cc1cnc(C(=O)N2CCN(S(=O)(=O)c3ccc4ccccc4c3)CC2)cn1,0%,-4%,13µM*,13%,3%,-17%
CCN(CC)CCCNC(=O)c1cc2c(Cl)nc3ccccc3c2s1,?,2%,?,-18%,-1%,.
CC(C)NCc1c(O)c(Br)cc2oc3c(c12)CCCC3,-5%,4%[10 µM],9%,-17%,0%,-9%
COc1ccc(C(=O)/C=C/c2cn(CC(O)CN3CCOCC3)c3ccccc23)cc1 (configuration not stated),?,-14%[10 µM],?,16%,1%,-10%
COc1ccc(C(=O)NCCc2nnc(SCC(=O)Nc3ccc(Br)cc3)n2C)cc1,?,11%[10 µM],-11%,2%,-5%,-13%
O=C(Nc1ccc2oc(-c3ccccc3)nc2c1)c1ccncc1,?,-24%,?,-14%,9%,-8%
O=C(CC(SCc1ccco1)c1ccc(O)cc1)c1cccs1 (configuration not stated),9%,-9%,13µM*,-16%,-2%,-13%
O=C(Cn1c(=O)oc2cc(S(=O)(=O)N3CCCC3)ccc21)NCc1ccccn1,-8%,-6%,18µM*,-4%,2%,-6%
CCc1ccccc1N/N=C(/C)c1c(O)cc(C)oc1=O,-10%[46 µM],-6%,7.9µM*,9%,0%,.
Nn1c(SCc2cccc(C(F)(F)F)c2)nnc1-c1ccco1,-4%,0%,22µM*,25%,-4%,-18%
Cc1ccc(/C([O-])=C(/C(=S)Nc2ccc(SC(F)F)cc2)[n+]2ccccc2)cc1[N+](=O)[O-],-5%[46 µM],-5%[10 µM],4.5µM*,-25%,-4%,.
Oc1csc(Cc2nc(-c3ccc(-c4ccccc4)cc3)cs2)n1,9%,-24%,?,2%,-9%,-27%
CC(C)CCn1c(Sc2nc3ccccc3o2)nc2c1c(=O)[nH]c(=O)n2C,?,-11%[10 µM],11µM*,4%,-3%,-5%
Cc1c(C(=O)N2CCN(CCc3ccccc3)CC2)oc2ccccc12,-1%,-75%[10 µM],14µM*,-3%,0%,-4%
CC(=O)NC1=NC(=O)/C(=C/c2cc(C)n(-c3cccc(C(=O)O)c3)c2C)S1,.,-14%,-8%,17%,.,.
Cc1ccc2[nH]c(=O)c(CN(CC3CCCO3)S(=O)(=O)c3cccc4nsnc34)cc2c1 (configuration not stated),-14%,-17%,20µM*,11%,-2%,-8%
O=C(/C=C/c1ccc(O)c(O)c1)OC(Cc1ccc(O)c(O)c1)C(=O)O (configuration not stated),.,?,-15%,.,0%,22µM*!
